Our source for the Potency values is PubChem BioAssay (NCATS).

The nature of assay [1]: Quantitative High-Throughput drug screen in 47 multiple myeloma cell lines against the NCATS MIPE library collection: JIM3_ECACC cell viability assay (AID 1918963; note: nearly all actives have a fitted effect of over 35% in size; note: potency is the fitted concentration of half-maximal effect). The method, boiled down: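 Primary qHTS used for cherry-picking: cells at 500/well, library compounds for 48 h (37C, 5% CO2), luminescent ATP assay.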
Assay [2] can be described thus: Quantitative High-Throughput drug screen in 47 multiple myeloma cell lines against the NCATS MIPE library collection: H1112_PLB cell viability assay (AID 1918967; note: nearly all actives have a fitted effect of over 30% in size; note: potency is the fitted concentration of half-maximal effect). The method, boiled down: (§1)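 CellTiter-Glo ATP luminescence gave viability after 48 h compound treatment at 37C of 500 multiple myeloma cells per well. Normalisation used DMSO-only wells as 100% and media-only wells as 0% viability; primary qHTS of approved and investigational drugs.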

Assay [3] can be described thus: Quantitative High-Throughput drug screen in 47 multiple myeloma cell lines against the NCATS MIPE library collection: Karpas25_ECACC cell viability assay (AID 1918968; note: nearly all actives have a fitted effect of over 35% in size; note: potency is the fitted concentration of half-maximal effect). The method, boiled down:
as §1

Assay [4] in a line: Quantitative High-Throughput drug screen in 47 multiple myeloma cell lines against the NCATS MIPE library collection: KMS27_JCRB cell viability assay (AID 1918970). Note: nearly all actives have a fitted effect of over 30% in size. Note: potency is the fitted concentration of half-maximal effect. The settings on record: KMS27 myeloma cells, CellTiter-Glo ATP viability, 48 h; viability (% of DMSO): at 45.8 µM (top of the series). The method, boiled down: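 CellTiter-Glo luminescence after 48 h drug exposure at 37 °C; 500 cells/well, 1536-well format, pin-tool compound addition; DMSO = 100%, media-only = 0% viability.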
(In general: ATP-based viability assays read luminescence as a measure of living cells.)

Assay [5] can be described thus: Quantitative High-Throughput drug screen in 47 multiple myeloma cell lines against the NCATS MIPE library collection: KMS12BM_JCRB cell viability assay (AID 1918971). Note: nearly all actives have a fitted effect of over 35% in size. Note: potency is the fitted concentration of half-maximal effect. The method, boiled down:
(§2)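 Inhibition of cell viability is measured here. Each line was plated at 500 cells per well, treated with MIPE 4.0 drugs, kept 48 hours at 37C, then assayed for ATP content by CellTiter-Glo luminescence.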

Assay [6] is described as follows: Quantitative High-Throughput drug screen in 47 multiple myeloma cell lines against the NCATS MIPE library collection: MMM1_PLB cell viability assay (AID 1918976). Note: potency is the fitted concentration of half-maximal effect; nearly all actives have a fitted effect of over 35% in size. The method, boiled down: (§3)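 Plated at 500 cells per well, myeloma lines received MIPE 4.0 compounds by pin tool. Following 48 h culture at 37 °C, CellTiter-Glo luminescence gave viability relative to DMSO and media-only controls.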

The nature of assay [7]: Quantitative High-Throughput drug screen in 47 multiple myeloma cell lines against the NCATS MIPE library collection: NCIH929_DSMZ cell viability assay (AID 1918978). Note: nearly all actives have a fitted effect of over 35% in size. Note: potency is the fitted concentration of half-maximal effect. The method, boiled down:
as §3

The nature of assay [8]: Quantitative High-Throughput drug screen in 47 multiple myeloma cell lines against the NCATS MIPE library collection: OCIMY1_PLB cell viability assay (AID 1918979). Note: nearly all actives have a fitted effect of over 35% in size. Note: potency is the fitted concentration of half-maximal effect. The method, boiled down: as §3
Assay [9] can be described thus: Quantitative High-Throughput drug screen in 47 multiple myeloma cell lines against the NCATS MIPE library collection: MM1R_ATCC cell viability assay (AID 1918981). Note: nearly all actives have a fitted effect of over 35% in size. Note: potency is the fitted concentration of half-maximal effect. The method, boiled down:
as §3

A short description of assay [10]: Quantitative High-Throughput drug screen in 47 multiple myeloma cell lines against the NCATS MIPE library collection: JJN3_DSMZ cell viability assay (AID 1918966; note: nearly all actives have a fitted effect of over 50% in size; note: potency is the fitted concentration of half-maximal effect). The method, boiled down:
as §1

Assay [11] can be described thus: Quantitative High-Throughput drug screen in 47 multiple myeloma cell lines against the NCATS MIPE library collection: KMS20_JCRB cell viability assay (AID 1918973). Note: nearly all actives have a fitted effect of over 45% in size. Note: potency is the fitted concentration of half-maximal effect. The method, boiled down:
as §1

Assay [12] is described as follows: Quantitative High-Throughput drug screen in 47 multiple myeloma cell lines against the NCATS MIPE library collection: KMS26_JCRB cell viability assay (AID 1918975). Note: nearly all actives have a fitted effect of over 45% in size. Note: potency is the fitted concentration of half-maximal effect. The method, boiled down:
as §2

The nature of assay [13]: Quantitative High-Throughput drug screen in 47 multiple myeloma cell lines against the NCATS MIPE library collection: MM1S_ATCC cell viability assay (AID 1918980). Note: nearly all actives have a fitted effect of over 45% in size. Note: potency is the fitted concentration of half-maximal effect. The method, boiled down: as §3
Assay [14] in a line: Quantitative High-Throughput drug screen in 47 multiple myeloma cell lines against the NCATS MIPE library collection: KMS12PE_JCRB cell viability assay (AID 1918972). Note: nearly all actives have a fitted effect of over 30% in size. Note: potency is the fitted concentration of half-maximal effect. The method, boiled down:
(§4)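 We plated 500 myeloma cells per well, pinned in MIPE 4.0 compounds, and incubated for 48 hours at 37C. ATP was then quantified with CellTiter-Glo, with DMSO and media-only wells defining 100% and 0%.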

Assay [15] can be described thus: Quantitative High-Throughput drug screen in 47 multiple myeloma cell lines against the NCATS MIPE library collection: MOLP8_DSMZ cell viability assay (AID 1918977). Note: nearly all actives have a fitted effect of over 45% in size. Note: potency is the fitted concentration of half-maximal effect. The method, boiled down: as §3
Assay [16] is described as follows: Quantitative High-Throughput drug screen in 47 multiple myeloma cell lines against the NCATS MIPE library collection: JIM1_ECACC cell viability assay (AID 1918964; note: potency is the fitted concentration of half-maximal effect). The method, boiled down:
as §1

The nature of assay [17]: Quantitative High-Throughput drug screen in 47 multiple myeloma cell lines against the NCATS MIPE library collection: INA6_PLB cell viability assay (AID 1918965; note: potency is the fitted concentration of half-maximal effect; nearly all actives have a fitted effect of over 55% in size). The method, boiled down:
as §4

Assay [18] is described as follows: Quantitative High-Throughput drug screen in 47 multiple myeloma cell lines against the NCATS MIPE library collection: KMS21BM_JCRB cell viability assay (AID 1918974). As to conditions: ATP luminescence, 48 h; viability: at 45.8 µM (top of the series). The method, boiled down: as §1

Results filed as inconclusive are left out. Values without a mark were called inactive. Active and inactive are the calls of the source. Calls come from the whole dose curve; as a rule, active = well fitted curve in the direction sought with a large enough effect; inconclusive = small, poorly fitted or top-dose-only effect, or another doubt; inactive = no such curve, though single readings can be large; an effect the other way counts as inactive or inconclusive.

For the molecule `Nc1ccn(C2CO[C@H](CO)O2)c(=O)n1` (stereo not given in full), the Potency in assay [1] was 3.32 µM (active); in assay [5], 0.833 µM (active); in assay [6] it was 4.69 µM (active). In addition, the Potency result in [2], in assay [3], in [4], in assay [7], in assay [8] and in [9] was “inactive” in each case.

In the case of `Nc1nc(=O)n([C@H]2CSC(CO)O2)cc1F` (stereo not given in full), the Potency entry in [1], in assay [10], in assay [3], in assay [4], in assay [11] and in assay [12] was “inactive” each time. The Potency result in [7], in [8] and in [9] was “inactive” in each case.

Regarding `NC[C@H]1O[C@H](O[C@H]2[C@@H](O)[C@@H](O[C@H]3O[C@H](CO)[C@@H](O)[C@H](N)[C@@H]3O)[C@H](N)C[C@@H]2N)[C@H](N)C[C@H]1O`, the Potency entry in assay [1], in assay [2], in assay [3], in [4], in assay [11] and in [12] was “inactive” each time. The Potency result in [7], in [8], in assay [13] and in assay [9] was “inactive” in each case. Besides, the Potency in assay [10] was 1.87 µM (active); in [6], 2.09 µM (active).

As for `CN[C@H](CC(C)C)C(=O)N[C@H]1C(=O)N[C@@H](CC(N)=O)C(=O)N[C@@H]2C(=O)N[C@H]3C(=O)N[C@H](C(=O)N[C@H](C(=O)O)c4cc(O)cc(O)c4-c4cc3ccc4O)[C@H](O)c3ccc(c(Cl)c3)Oc3cc2cc(c3O[C@@H]2O[C@H](CO)[C@@H](O)[C@H](O)[C@@H]2O[C@H]2C[C@](C)(N)[C@H](O)[C@H](C)O2)Oc2ccc(cc2Cl)[C@H]1O`, the Potency entry in assay [1], in assay [10], in assay [2], in assay [14], in assay [12] and in [15] was “inactive” in each case. Moreover, the Potency entry in assay [7], in [8] and in assay [9] was “inactive” throughout.

Consider `CC(=CC(=O)Nc1ccccc1C(=O)O)c1ccc2ccccc2c1`, for which the Potency in assay [16] is 0.59 µM (active); in assay [3], 20.9 µM (active); in assay [14], 23.5 µM (active); in assay [7] it was 7.43 µM (active); in [13], 8.33 µM (active). The Potency entry in [8] was “inactive”.

With `Cc1cc(C(=O)NOCCO)c(Nc2ccc(I)cc2F)n(C)c1=O`, the Potency result in [16], in assay [12], in assay [8] and in assay [9] was “inactive” each time. Moreover, the Potency in assay [10] was 4.69 µM (active); in [4] it was 0.0026 µM (active); in assay [7] it was 0.0074 µM (active); in assay [13], 2.96 µM (active).

Take `CC[C@]12C=CCN3CC[C@@]4(c5cc([C@@]6(C(=O)OC)C[C@H]7C[C@@H](C(C)(F)F)CN(Cc8c6[nH]c6ccccc86)C7)c(OC)cc5N(C)[C@H]4[C@@](O)(C(=O)OC)[C@H]1OC(C)=O)[C@@H]32`: the Potency was 0.001 µM (active) in [17]; 1.48 µM (active) in [10]; 0.0372 µM (active) in [2]; 0.0235 µM (active) in assay [3]; 0.0074 µM (active) in [14]; 1.48 µM (active) in assay [12]. The Potency in assay [6] was 4.69 µM (active); in [15] it was 9.35 µM (active); in [7], 0.469 µM (active); in [8] it was 0.0469 µM (active); in [13], 0.148 µM (active); in [9], 0.469 µM (active).

In the case of `Cc1ccc(-n2[nH]c(C)c(N=Nc3cccc(-c4cccc(C(=O)O)c4)c3O)c2=O)cc1C`, the Potency in assay [16] was 13.2 µM (active); in [17], 23.5 µM (active); in assay [2] it was 20.9 µM (active); in assay [5], 23.5 µM (active); in assay [6], 20.9 µM (active); in [15] it was 23.5 µM (active). In [13], the Potency is 18.7 µM (active). Also, in assay [14], the Potency entry was “inactive”.

As for `Cc1nc(NC(=O)N2CCC[C@@H]2C(N)=O)sc1-c1ccnc(C(C)(C)C(F)(F)F)c1`, the Potency in assay [17] was 14.8 µM (active); in [10], 6.62 µM (active); in assay [3], 5.26 µM (active); in assay [5], 10.5 µM (active); in assay [11] it was 1.48 µM (active); in assay [12] it was 4.18 µM (active). Moreover, the Potency in assay [6] was 0.59 µM (active); in assay [7] it was 0.148 µM (active); in assay [8], 0.0935 µM (active); in [13], 3.32 µM (active); in assay [9], 1.66 µM (active). In addition, the Potency entry in [4] and in assay [18] was “inactive” in each case.

Turning to `CS[C@H]1SC[C@@H]2C(=O)N(C)[C@H](C(C)C)C(=O)OC[C@H](NC(=O)c3cnc4ccccc4n3)C(=O)N[C@H](C)C(=O)N(C)[C@@H]1C(=O)N(C)[C@H](C(C)C)C(=O)OC[C@H](NC(=O)c1cnc3ccccc3n1)C(=O)N[C@H](C)C(=O)N2C`, the Potency in [17] was 0.001 µM (active); in assay [10], 0.0053 µM (active); in [3], 0.001 µM (active); in assay [4], 0.001 µM (active); in [5], 0.003 µM (active); in assay [14], 0.001 µM (active). For the same molecule, the Potency in [12] was 0.0132 µM (active); in assay [6], 0.0118 µM (active); in assay [15] it was 0.0047 µM (active); in [7] it was 0.001 µM (active); in [8], 0.0209 µM (active); in assay [13], 0.003 µM (active). Also, the Potency in [9] was 0.0019 µM (active).

Regarding `O=c1[nH]c(=O)n([C@H]2C[C@@H](O)[C@@H](CO)O2)cc1F`, the Potency was 18.7 µM (active) in [16]; 1.32 µM (active) in [17]; 4.69 µM (active) in assay [2]; 9.35 µM (active) in [4]; 7.43 µM (active) in [14]; 18.7 µM (active) in [6]. Besides, the Potency in assay [13] was 11.8 µM (active).

With `CC1=C(C(=O)Nc2cc3cn[nH]c3cc2F)C(c2ccc(Cl)cc2F)N=C(c2ccnc(Cl)c2)N1` (stereo not given), the Potency in [16] was 16.6 µM (active); in assay [17], 10.5 µM (active); in assay [2], 18.7 µM (active); in assay [3], 14.8 µM (active); in assay [4] it was 29.6 µM (active); in [14], 16.6 µM (active). Moreover, the figures for the Potency in assay [7] and in assay [9] were 14.8 µM (active) and 18.7 µM (active), respectively. In addition, the Potency entry in assay [12] is “inactive”.

For `CC1(C)O[C@@H]2C[C@H]3[C@@H]4CCC5=CC(=O)C=C[C@]5(C)[C@@H]4[C@@H](O)C[C@]3(C)[C@]2(C(=O)CO)O1`, the Potency result in assay [1], in assay [5], in [14], in [12], in assay [8] and in [9] was “inactive” each time. In addition, the Potency in assay [3] was 0.148 µM (active); in assay [11], 6.62 µM (active); in assay [7], 16.6 µM (active); in assay [13], 0.296 µM (active).

Regarding `C[C@@H]1[C@H](C)CC[C@]2(C(=O)O)CC[C@]3(C)C(=CC[C@@H]4[C@@]5(C)C[C@@H](O)[C@H](O)[C@@](C)(CO)[C@H]5CC[C@]43C)[C@@H]12`, the Potency entry in [1], in assay [3], in assay [4], in assay [14], in assay [11] and in assay [12] was “inactive” each time. Also, the Potency result in [15], in assay [7] and in assay [9] was “inactive” each time.

For `CN1[C@H]2CC(OC(=O)[C@@H](CO)c3ccccc3)C[C@H]1[C@H]1O[C@H]12` (stereo not given in full), the Potency entry in assay [1], in assay [2], in [3], in assay [4], in [14] and in [12] was “inactive” throughout. Further, the Potency result in [15], in [7], in assay [8] and in assay [9] was “inactive” throughout. Moreover, the Potency in assay [11] is 0.007 µM (active).
